Experimental data published in the supplement of paper PMC6555819.

What was measured:
Test in all cases: PBM binding z-score (relative to random genomic background probes); higher = stronger binding; sequences stand for … in GC…GCGATTGACAGCGTAGAATGAAGG
[1] = system: RARb homodimer (NR concentration 270 nM)
How it was run: (§1)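 Binding buffer was PBS pH 7.4 with 2% milk, 0.02% Triton X-100, 1 mM DTT, 0.2 mg/mL BSA and 0.4 mg/ml salmon testes DNA. In it, ligand-free nuclear receptor dimers were incubated 1 h on custom Agilent 4×180K protein-binding microarrays carrying double-stranded probes. Antibodies against each partner (one per run) detected binding, and z-scores were calculated against random background probes after regression normalization of scanned fluorescence.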

[2] = system: RARg:RXRa (NR concentration 270 nM, RXRa partner concentration 90 nM)
How it was run: as §1

[3] = system: RARg homodimer (NR concentration 270 nM)
How it was run: as §1

[4] = system: RXRa DBDmut IVT, anti-RXR (DBD mutation: RXRa K156A/R161A, NR concentration 90 nM)
How it was run: as §1

[5] = system: RXRa homodimer (NR concentration 180 nM)
How it was run: as §1

[6] = system: THRa:RXRa (NR concentration 90 nM, RXRa partner concentration 90 nM)
How it was run: as §1

[7] = system: THRa homodimer (NR concentration 90 nM)
How it was run: as §1

[8] = system: VDR homodimer (NR concentration 270 nM)
How it was run: as §1

Sequence | PBM binding z-score [1] | PBM binding z-score [2] | PBM binding z-score [3] | PBM binding z-score [4] | PBM binding z-score [5] | PBM binding z-score [6] | PBM binding z-score [7] | PBM binding z-score [8]
TGTCAAAGTTAAAAGGTAACGTAAGTATCCACAC | 0.641 | 1.31 | 1.09 | -0.392 | 1.22 | 1.72 | -0.237 | -0.239
ATCTCTCGGTAAGACTCAGTTCAGTGAAGAACGC | 1.05 | 0.265 | 0.481 | 0.833 | 0.224 | 0.746 | 1.17 | 2.06
ACTAGTTCGTCAGCTGAGGTCACACACAATTCGG | 4.27 | 4.08 | 3.93 | 3.38 | 4.37 | 4.66 | 5.07 | 4.73
CCGAGTAGGTTATGGGGCTTTCAGGCAACGGTGA | 0.416 | 0.0177 | 0.1 | -0.273 | 0.293 | 0.519 | 0.657 | 0.00532
AGTCATAGTTCAGGACGAGGTAACGTAAAGCACG | 1.82 | 2.66 | 2.61 | 0.51 | 1.39 | 3.35 | 1.67 | 0.515
TCTATTAGTTGAGGGGCAACCGACGAGTCCGTTT | 0.835 | 0.29 | 0.252 | 1.83 | 0.746 | 0.432 | 0.237 | 1.19
ATATGTAGGTTATCGGGTCATTTAGTTTGCGCAT | 3.08 | 3.19 | 2.33 | 1.69 | 3.5 | 3.3 | 2.86 | 2.85
AGAATGAGGTTATTAAGATCAGAGAATTGCGGTC | 0.575 | 1.21 | 0.933 | 1.88 | 1.7 | 2.06 | 0.584 | 1.11
ATCTCTAGGTAAAGATCGTTCAGTGAATGCAAAT | 0.111 | 0.0557 | 0.231 | -0.238 | -0.178 | 0.22 | -0.0507 | 0.139
TCTTGTAGATCAATAGAGGTTAAGAAAGTGCGCT | 1.1 | 0.791 | 0.296 | 0.705 | 1.28 | 2.07 | -0.31 | 0.3
ACAAGCAGGCCAAGTTTGGGTCACTCAAACAAAG | 2.34 | 2.8 | 1.88 | -0.286 | 1.1 | 2.47 | 0.738 | -0.0153
GCAGACAGGTGAAACGCAGGTAAGTCAGGGTGGC | 0.216 | 0.37 | 0.249 | -0.846 | 0.479 | 0.9 | -0.575 | -0.728
TCCGCTAGGTCAACGATGGTCAGCTAATCTGCTA | 3.45 | 3.93 | 4.83 | 1.1 | 2.23 | 3.06 | 1.03 | -0.0724
GGAACGAGGGCAAGTTGAGAGCAGAGTTTGATGG | 1.58 | 1.77 | 2.21 | 2.26 | 0.94 | 1.45 | 0.0177 | 1.66
TTAACAAGGTGAGCTGAGGTCGTTGATCCAACTC | 1.42 | 1.03 | 1.09 | 0.404 | 1.42 | 4.55 | 2.04 | 1.8
CAAACTAGGTCACAGAGGTCAAAGACCGTGCGTA | 5.43 | 7.3 | 7.86 | 3.1 | 7.71 | 4.68 | 2.81 | 6.4
CAAACTACGTCACGAAAGGTCAAAGTCGAATGAC | 4.48 | 5.61 | 5.12 | 1.05 | 6.68 | 3.93 | 1.11 | 2.66
TCTCGGAGGACACGAAAGGTCAGAGGTCGACATC | 5.07 | 5.51 | 5.38 | 1.21 | 6.06 | 3.99 | 1.69 | 2.12
ATCTCTAGGTAACCAAGTTAAGTGAATGCCGAAC | 0.215 | 0.245 | 0.306 | -0.119 | 0.154 | 0.825 | 0.542 | -0.108
ATCTCTAGGTAACCAAGTTGAGTGAATGCCGAAC | 0.229 | -0.0592 | 0.11 | 0.0229 | 0.0959 | 0.852 | 0.635 | 0.254
ACTATTAGTTGAGATGAGGGCAACCGATAGGTTG | 1.05 | 0.932 | 0.979 | 0.642 | 0.671 | 2.84 | 0.833 | 1.18
CAAACTAGGTCAACAGGTCAAAGTCCGCTTCCCG | 4.94 | 6.85 | 6.36 | 2.45 | 5.98 | 3.78 | 1.9 | 2.78
ACAGACAGGTGAGTGAAGGTAAATCAGCTGGACG | -0.00718 | 0.297 | 0.417 | -0.64 | 0.24 | 1.31 | -0.577 | -0.366
GATACAGGGTCAAGGCCAGAGAACGCGTATTGAT | 3.34 | 5.35 | 5.23 | 2.64 | 6.11 | 3.3 | 1.3 | 1.59
CCGACTGGGCCAAGGTTACCATAACGCACAGCCA | 0.94 | 0.614 | 0.453 | -0.285 | 0.719 | 1.07 | 0.784 | -0.176
ATCTCTAGGTAAGAGTTCAGTGAATCCCGAGGAT | 1.91 | 1.21 | 1.51 | 1.71 | 1.16 | 0.872 | 0.129 | 3.85
TCATATAGGTAAAAGGTGAAAGTAGGTGTGGTAA | 2.04 | 2.13 | 1.16 | 2.18 | 3.34 | 2.19 | 0.852 | 0.549
GCAGACAGGTGAAACGCAGGTAACTCGGGGTGGC | 0.185 | 0.966 | 0.131 | -0.847 | 0.633 | 1.55 | -0.0919 | -0.486
